In PubChem BioAssay AID1159580 (chemical genetic matrix, 2015):
About 2,000 (36%) of roughly 5,500 compounds were called active. Not shown: some 18% with an inconclusive outcome. Cut-off read from the data, not from the text of the source: active = normalized growth mostly below about 0.91 (no sharp cut-off); inconclusive = no clear call, values can overlap the other calls; inactive = mostly above about 0.92. This is one part of the list.

Experiment: chemical genetic growth profiling, strain panel (AID 1159580);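 note: tested at 20 µM; growth read once vehicle control cultures reached saturation at 30 °C; 1 = growth at the plate median or of vehicle wells; lower values mean less growth of the strain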
Settings: S. cerevisiae deletion strains, growth OD
[1] = locus YBR229C, strain ROT2, hits give low values
[2] = locus YDL101C, strain DUN1, hits give low values
[3] = locus YDL134C, strain PPH21, hits give low values
[4] = locus YDR150W, strain NUM1, hits give low values
[5] = locus YEL061C, strain CIN8, hits give low values
[6] = locus YGR078C, strain PAC10, hits give low values
[7] = locus YHR030C, strain SLT2, hits give low values
[8] = locus YHR087W, strain rtc3, hits give low values
[9] = locus YJR043C, strain POL32, hits give low values
[10] = locus YJR075W, strain HOC1, hits give low values
[11] = locus YLR039C, strain RIC1, hits give low values
[12] = locus YLR058C, strain SHM2 (second series), hits give low values
[13] = locus YLR085C, strain ARP6, hits give low values
[14] = locus YLR262C, strain YPT6, hits give low values
[15] = locus YML094W, strain GIM5, hits give low values
[16] = locus YMR219W, strain ESC1, hits give low values
[17] = locus YMR263W, strain SAP30, hits give low values
[18] = locus YNL153C, strain GIM3, hits give low values
[19] = locus YNL298W, strain CLA4 (second series), hits give low values
[20] = locus YNL322C, strain KRE1, hits give low values
[21] = locus YNR030W, strain Alg12, hits give low values
[22] = locus YPL055C, strain LGE1, hits give low values
[23] = locus YPL241C, strain CIN2, hits give low values
[24] = locus YPR135W, strain CTF4, hits give low values

Measured: normalized growth

c1ccc(-c2cc3c(ccc4nonc43)nn2)cc1
active: [7] 0.604 | [9] 0.76 | [22] 0.82
inactive: [1] 0.957 | [2] 0.933 | [3] 0.991 | [4] 0.922 | [5] 0.947 | [6] 0.973 | [8] 0.971 | [10] 0.97 | [11] 0.96 | [12] 0.977 | [13] 0.878 | [14] 0.988 | [15] 0.935 | [16] 0.981 | [17] 0.923 | [18] 0.955 | [19] 0.945 | [20] 0.988 | [21] 0.905 | locus YOL006C, strain TOP1, hits give low values 0.734 | [23] 0.89 | [24] 0.764

c1ccc(-c2cc3c(nn2)CCc2nonc2-3)cc1
inactive: locus YAL013W, strain DEP1, hits give low values 0.979 | [1] 0.984 | [2] 0.992 | [3] 0.985 | [4] 1.01 | [5] 0.985 | [6] 0.992 | [7] 0.784 | [8] 1.01 | locus YJL187C, strain SWE1, hits give low values 0.975 | [9] 0.984 | [10] 0.966 | [11] 1.04 | [12] 0.978 | [13] 0.886 | [14] 1.02 | [15] 1.04 | [16] 0.985 | [17] 0.958 | [18] 0.99 | [19] 0.965 | [20] 0.987 | [21] 0.986 | [22] 1.09 | [23] 0.988 | [24] 0.988
